Source: PubChem BioAssay
A selection: hits, their analogues and other compounds. The true share with any hit is near 21%.
AMA1 RON2 block: inhibitors of Plasmodium falciparum AMA1-RON2 interaction; AlphaScreen AMA1-biotinylated RON2 peptide binding; Potency, µM (top dose mostly 58.2 µM), without a hit: at the top dose activity change, negative = inhibition, most hits filed as inhibitors; 0.2% of 360,000 active; AID 720542;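 note: potency is the fitted concentration of half-maximal effect; 0% = vehicle wells and -100% = peptide control; nearly all actives have a fitted effect of over 45% in size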
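AMA1 (3D7) with his tag at 25 nM final met compounds first, then biotinylated RON2 peptide at 25 nM; detection used donor plus acceptor beads, 10 µg/mL apiece, read by AlphaScreen after 30 min at room temperature.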
Pf growth 96h: inhibits malaria parasite growth, 96 h | 6.9% of 320,000 active | Potency, µM (titrated, usually from 28.7 µM), for the others: at the highest dose activity change, negative = inhibition, actives largely listed as inhibitors | AID 504834 | P. falciparum luciferase reporter growth, 96 h; note: potency is the fitted concentration of half-maximal effect; % is set by controls: 0 for no effect and ±100 for the full control effect
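Luminescence readout: decreased luciferase signal marks inhibited growth of reporter-expressing P. falciparum in infected red cells (2% hematocrit, 0.05% parasitemia final), exposed to compound two generations (96 h, 37 C, 5% CO2).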
Shiga inhibitor: blocks Shiga toxin action in Vero cells; Vero cells, Shiga toxin protein synthesis inhibition reporter; inhibition, % at 38.7 µM; 9.2% of 290,000 active; AID 2315; in the data active = inhibition mostly above about 28%, no sharp cut-off; inactive = mostly below about 43%; note: 0% is about no effect
CHX counter: counter-screen hit for Shiga toxin inhibitors, cycloheximide; cell reporter, cycloheximide protein synthesis inhibition counterscreen; max response, %; 12% of 300,000 active; AID 2314; in the data active = max response mostly above about 13%, no sharp cut-off; inactive = mostly below about 14%; note: read at 38.3 µM for the half of the compounds with a filed dose; 0% is about no effect
Pf growth 48h: inhibits P. falciparum growth in the first generation, 48 h | P. falciparum luciferase growth in erythrocytes, 48 h | Potency, µM (highest dose often 28.7 µM), inactives show at the highest dose activity change, negative = inhibition, actives largely listed as inhibitors | 5.9% of 310,000 active | AID 504832; note: potency is the fitted concentration of half-maximal effect; % is set by controls: 0 for no effect and ±100 for the full control effect
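Compounds are pin-transferred into medium, infected erythrocytes (2% hematocrit, 0.1% parasitemia final) are added, and plates sit one parasite generation at 37 C in 5% CO2. Detection reagent is then added and luminescence measured.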
HCV inh: inhibitors of hepatitis C virus infection; Potency, µM (doses to about 41.8 µM), for inactives: at the top dose activity change, negative = inhibition, most hits filed as inhibitors; Huh7.5.1 HCVcc-Cre infection, luciferase reporter, 44 h; 3.4% of 340,000 active; note: potency is the fitted concentration of half-maximal effect; % is set by controls: 0 for no effect and ±100 for the full control effect
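Cells seeded at 1,000/well and cultured 4 h, then compounds added followed by HCVcc-Cre virus (~0.5 moi). After 44 h further culture, luciferase substrate was added, plates held 15 min at room temperature, and luminescence read for 15 sec.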
Numbers without * were called inactive; ? = inconclusive; / = no result shown; [ ] = another dose, or the depositor's remark. Unless noted, calls come from the whole dose curve; as a rule, active = well fitted curve in the direction sought with a large enough effect; inconclusive = small, poorly fitted or top-dose-only effect, or another doubt; inactive = no such curve, though single readings can be large; an effect the other way counts as inactive or inconclusive.

SMILES	AMA1 RON2 block	Pf growth 96h	Shiga inhibitor	CHX counter	Pf growth 48h	HCV inh
CCCc1cc(C(=O)Nc2cc(Br)ccc2O)no1	19.4%	-17.4%	56.8*	21.7*	5.22µM*	-26.4%
CN1CCCC(C)(C(=O)Nc2ccc(-n3cccc3)cc2)C1 (stereo not given)	-12.7%	/	/	/	/	/
Cc1cccc(/C=C2\Sc3ccc(C(=O)N4CCC(C(N)=O)CC4)cc3N(C)C2=O)c1	-10.7%	?	7.8	13.0	?	3.7%
Cc1cc(C)cc(N(CC(=O)NCc2ccco2)C(=O)CCC(=O)Nc2ccccn2)c1	4.9%	50.3%	8.4	12.1	?	11.2%
CCCS(=O)(=O)c1c(S(=O)(=O)CCC)c2cnccn2c1C(=O)c1ccc(CC)cc1	0.6%	/	-4.1	-3.4	3.29µM*	-19.8%
Cn1c(OCC2CCCO2)nc2cc(-c3ccccc3)sc2c1=O (stereo not given)	15.8%	/	/	/	/	/
O=C(COC(=O)c1ccco1)c1ccccc1	-7.5%	15.3%	111.5*	47.8*	26.2%	-3.6%
Cc1ccc(N2C(=N)/C(=C3/Nc4ccccc4S3)C(c3ccccc3)C2=O)cc1 (stereo not given)	6.4%	?	62.0*	43.8*	-1.5%	16.4%
Cc1ccc(NC(=O)/C=C/c2ccco2)nc1	-4.6%[2.32 µM]	-26.2%	77.9*	33.6*	158.4%	5.8%
C/C(CC(=O)Nc1ccc2c(c1)OCO2)=N\NC(=O)OC(C)(C)C	2.7%	1.5%	-4.5	17.8	98.8%	-1.9%
COc1ccc(C2CC(C(F)(F)F)n3nc(C(=O)NCc4c(C)nn(C)c4C)c(Cl)c3N2)cc1 (stereo not given)	-5.0%	-2.3%	-19.5	4.2	?	?
Cc1cc(F)ccc1NC(=O)C1CCCO1 (stereo not given)	-7.2%	90.6%	-15.8	2.2	0.2%	0.9%
O=C(O)c1ccccc1SCc1csc(-c2ccccc2)n1	-2.5%	39.2%	38.1	32.2*	20.7%	8.1%
O=C1C=C(c2ccc(OC(F)(F)F)cc2)C[C@@H](c2ccc(Cl)cc2)C1	19.4%	-22.7%	/	/	?	32.2%
COc1cc(CNCc2ccccn2)ccc1OCc1cccc(Cl)c1	-14.4%	?	72.9	24.8*	?	?
CN1CCN(CCCNC(=O)c2ccc(CSCc3cccc(Cl)c3)o2)CC1	-5.6%	-5.8%	-3.4	-5.4	-0.2%	-27.5%
CSc1ccc(Cl)c(C(=O)NNC(=O)c2csc(N3CCOCC3)n2)c1	83.1%	3.2%	/	/	-19.2%	-12.3%
CCc1cc(C(=O)Nc2cc(S(=O)(=O)N(CC)CC)ccc2N2CCOCC2)sc1C	8.4%	9.28µM*	/	/	?	?
CCCCNC(=O)C1(C)CCCCCN1Cc1cccc2c(OC)cc(C(=O)OCC)cc12 (stereo not given)	-3.8%	/	/	/	/	/
COCc1cc(C)nc2sc(C(=O)Nc3ccc(C(=O)OC)cc3)c(N)c12	10.0%	7.5%	/	-1.4	-27.6%	-17.4%
CC1CCCC1/C(=N/O)c1ccccc1 (stereo not given)	-4.1%	45.7%	-8.3	-2.5	21.4%	12.5%
Cc1cc(N)c2cc(NC(=O)/C=C/c3ccccc3Cl)ccc2n1	?	0.586µM*	12.5	1.1	0.465µM*	11.2µM*
O=C(Nc1ccc(F)c(Cl)c1)C1Cc2c(-c3ccccc3Oc3ccccc3)ccnc2O1 (stereo not given)	-4.4%	/	/	/	/	/
Cc1cc(C)n2nc(SCC(=O)N3CCN(c4ccc(F)cc4)CC3)nc2n1	-3.1%	6.57µM*	/	/	?	7.6%
Cc1cccc(NC(=O)COc2coc(CN3CCc4ccccc4C3)cc2=O)c1	2.6%	?	/	/	8.28µM*	-18.6%
SMILES	AMA1 RON2 block	Pf growth 96h	Shiga inhibitor	CHX counter	Pf growth 48h	HCV inh
COC(=O)Nc1ccc2c(c1)ncn2C1CCCCC1	-4.2%	/	31.2*	22.7*	69.4%	2.6%
O=C(COC(=O)c1cc2ccccc2o1)c1ccccc1	13.1%	?	117.1*	39.0*	9.4%	10.3%
CC(C)NC(=O)c1ccc(COc2ccc(C(C)(C)C)cc2)o1	0.0%	?	159.5*	95.4*	-15.2%[0.00184 µM]	?
Cc1cccc(C(=O)N/N=C/c2ccc[nH]2)c1	2.9%	80.7%	80.1*	23.9*	0.5%	?
Cc1noc(C)c1-c1ccc(C(=O)Nc2cccc(C(F)(F)F)c2)c2occc12	-0.6%	/	/	/	/	/
Cc1cccc(NS(=O)(=O)c2ccc3oc(=O)ccc3c2)c1C	19.9%	0.0%	1.1	1.4	1.6%	-3.4%
C/C(=N\Nc1ccc(Cl)c(C(=O)O)c1)c1ccc(Br)s1	-9.3%	34.3%	152.8*	59.4*	/	9.7%
Cc1cc(C)c2c(N)c(C(=O)c3ccc(Cl)cc3)sc2n1	4.6%	54.2%	26.1	5.0	?	-26.4%
Cc1cc(C)c(NC(=O)CNC(=O)COC(=O)C2=COCCO2)c(C)c1	-13.0%	1.5%	/	/	20.5%	?
CCOc1ccc(NC(=O)C[n+]2ccc(N(C)C)cc2)cc1	-5.1%	?	-7.3	-3.4	0.657µM*	12.7%
C=CCc1cccc(/C=C/c2cc(=O)c3ccccc3[nH]2)c1O	-1.5%	0.0%	65.3*	25.3*	0.131µM*	8.0%
CCCCNC(=O)c1onc(CSc2ccncc2)c1C(=O)NCCCC	-0.9%	-28.7%	2.2	-5.9	?	1.8%
Cc1cc(C)cc(C(O)c2ncc(-c3ccccc3Cl)[nH]2)c1 (stereo not given)	0.0%	/	/	/	/	/
Cc1ccc2nc(N3CC(=O)Nc4ccccc43)nc(-c3ccccc3)c2c1	5.6%	9.28µM*	-15.7	-9.3	-8.7%	?
COC(=O)/C=C1/S/C(=N/NC(=O)c2ccccc2OC)NC1=O	91.0%	11.7µM*	-3.4	-2.5	?	7.0%
CC(=O)COC(=O)C1=NN(c2ccccc2)C(=O)CC1	8.8%	45.9%	3.4	-2.7	31.2%	32.8%
CC(C)OC(=O)c1ccc2ccc(-c3ccccc3)nc2c1	79.5%	/	/	/	/	/
COc1ccccc1/C=C/C(=O)Nc1cccnc1	-28.6%	?	156.4*	37.3*	38.7%	-4.8%
CCOC(=O)C1=C(CSc2nc(-c3ccccc3)ccc2C#N)OC(N)=C(C#N)C1c1ccc(OC)cc1 (stereo not given)	2.0%	?	62.8	62.8*	?	?
Cc1ccc(NC(=O)CN2CCC(C(=O)c3ccc4c(c3)OCCO4)CC2)cc1	-19.9%	14.4%	-7.7	24.6	/	?
CCOC(=O)c1sc2nc(CC(=O)OC)nc(NCCN3CCOCC3)c2c1C	15.1%	?	-3.4	-2.5	?	?
O=C(Nc1cccc(S(=O)(=O)NCc2ccco2)c1)c1cc(-c2ccc(F)cc2)nc2ccccc12	-15.0%	11.7µM*	69.6*	38.7*	-23.3%	?
CCOC(=O)c1ccc(NC(=O)c2cn(-c3ccccc3)nc2-c2ccncc2)cc1	7.1%	0.0%	-1.6	-2.9	4.15µM*	?
